Data reported in PubChem BioAssay (NCI).
The panel holds about 83,000 compounds, 20% with a hit somewhere; the sample as a whole holds those more often.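 Cells were grown in 96-well plates and exposed to the test compound at a single concentration for 48 hours; results are reported as percent growth, with values below 10 considered active.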 A number with no mark means an inactive call. Activity calls are given as the source filed them.

Experiments:
Assay in all cases: NCI-60 one-dose screen, 48 h (100 = growth as untreated, 0 = no growth, -100 = all killed)
[1] = tested on: HT29 colon; details: 10 µM unless noted
[2] = tested on: SNB-75 CNS; details: 10 µM unless noted
[3] = tested on: SNB-19 CNS; details: 10 µM unless noted
[4] = tested on: U251 CNS; details: 10 µM unless noted
[5] = tested on: PC-3 prostate; details: 10 µM unless noted
[6] = tested on: SK-MEL-5 melanoma; details: 10 µM unless noted
[7] = tested on: UACC-62 melanoma; details: 10 µM unless noted
[8] = tested on: LOX IMVI melanoma; details: 10 µM
[9] = tested on: SK-MEL-28 melanoma; details: 10 µM unless noted
[10] = tested on: SK-MEL-2 melanoma; details: 10 µM unless noted
[11] = tested on: SN12C renal; details: 10 µM unless noted
[12] = tested on: UO-31 renal; details: 10 µM unless noted
[13] = tested on: TK-10 renal; details: 10 µM unless noted
[14] = tested on: ACHN renal; details: 10 µM unless noted
[15] = tested on: CAKI-1 renal; details: 10 µM unless noted
[16] = tested on: A498 renal; details: 10 µM unless noted
[17] = tested on: CCRF-CEM leukemia; details: 10 µM unless noted
[18] = tested on: MOLT-4 leukemia; details: 10 µM unless noted
[19] = tested on: HCT-15 colon; details: 10 µM unless noted
[20] = tested on: EKVX NSCLC; details: 10 µM unless noted

SMILES	growth [1]	growth [2]	growth [3]	growth [4]	growth [5]	growth [6]	growth [7]	growth [8]	growth [9]	growth [10]	growth [11]	growth [12]	growth [13]	growth [14]	growth [15]	growth [16]	growth [17]	growth [18]	growth [19]	growth [20]
CCOC(=O)/C(=C\c1ccc2ccccc2c1)P(=O)(OCC)OCC	3.89% (active)	35.2%	41.8%	38.2%	58.5%	44.4%	9.26% (active)	-55.6% (active)	18.7%	54.7%	17%	12.4%	61.4%	14%	45.5%	55.3%	-36.6% (active)	-25.1% (active)		
COc1ccc2nc3cc(Cl)ccc3c(NCCCCCN3CCCCC3)c2c1		-98.1% (active)	2.99% (active)	-74.5% (active)		-96.9% (active)	-67.9% (active)	-80.4% (active)	-79.9% (active)	-71.8% (active)	10.3%	-40.6% (active)	-9.41% (active)	-67.7% (active)	-50.3% (active)	19.7%	-27.6% (active)	-19.5% (active)	-32.2% (active)	
N#C/C(=N\Nc1ccc(Cl)cc1)C(=O)C1CC1		56.5%		40.5%		0.976% (active)	32.1%	67.2%	53.9%	11.8%			52.9%		49.1%	43.4%	64.3%	79.8%	53.9%	
CC(=O)c1c(O)c(C)c(O)c2c1OC1=CC(=O)C(C(C)=O)C(=O)C12C (stereo not given)			96.9%	74.9%	45.3%	90.9%	62.8%		84.4%	83.7%		58.7%	103%	89%	74.2%	76.3%		71.9%	84.4%	51.9%
COc1cc([C@@H]2c3cc4c(cc3[C@H](OC3OC5COC(c6ccccc6)OC5C(O)C3O)[C@H]3COC(=O)[C@H]23)OCO4)cc(OC)c1OC (stereo not given in full)	23.2%	75.9%	79.9%	55.8%	8.28% (active)	-33.3% (active)	79.4%	30.2%	58.3%	2.6% (active)	41.8%	35.2%			31%	26.2%	16.2%	-7.44% (active)		74.7%
N#CC(=C1SCS1)[N+](=O)[O-]	1.29% (active)	40.5%	41.2%	14.4%	28.8%	5.48% (active)	38.1%	17%	37.8%	19.2%	28%	32.3%	3.93% (active)	24.5%		59.3%	2.01% (active)	3.81% (active)		63.7%
O=C1CSC(=S)N1Cc1cccnc1		83.3%	110%		85.1%	99.8%		17.5%	92.1%	85.8%		71%	9.3% (active)	97.2%	63.9%		12.9%	51.4%	58.3%	
CN(C)c1ccc2cc3c(cc2c1)Oc1ccccc1N3.[Cl][Zn][Cl]	97.3%	103%	114%	78.7%	81.1%	70.6%	65%	32%	111%	89.5%	89.3%	5.78% (active)	77.4%	70.9%	54.2%	115%	31.4%	24.7%		89.9%
CN(C)c1ccc(/C=C/c2nccc3ccccc23)cc1		98.8%	79.4%		83.4%			87.8%	89.4%		75.6%	58.4%	88.2%	87.1%	73.6%			99.9%	66.4%	
COC(=O)C(=[N+]=[N-])C(=O)c1ccc([N+](=O)[O-])o1		103%	92.9%	88.7%	74%		74%	78.9%	109%	95.5%	90.9%	89.7%		67.1%	104%	69.1%	83.9%	93.6%	10.5%	
CCN(CC)CC(O)c1cc(-c2ccc(Cl)cc2)nc2cc(Cl)ccc12 (stereo not given)			56.8%	8.59% (active)	28.5%	-95.6% (active)		11%	-56.6% (active)	22.7%	29.6%	35.2%	20.6%	7.25% (active)	-16.5% (active)	64.6%	3.88% (active)	-18.3% (active)	25.1%	
CCCCCCCCc1cc(Cl)c(O)c(Cl)c1		98.4%	93.2%	101%	89.9%		99.5%	95.6%	112%		103%	97.2%	113%	103%	89.6%	108%	111%	98.2%	115%	98.9%
CC(CSc1n[nH]c(=S)s1)c1ccccc1 (stereo not given)	126%	85.1%	102%	107%	102%	103%	108%	97.6%	116%	130%	101%	77.4%	116%	116%	98.5%	108%		91.2%		107%
CN=C(N)N/N=C(\C)c1ccc2c(c1)Cc1ccccc1-2			-40% (active)	-82.2% (active)	-20.6% (active)	-100% (active)	-80.2% (active)	-83.9% (active)	-98.4% (active)	-51.8% (active)	-40.5% (active)	-87.9% (active)	-75% (active)	-92.1% (active)	-53.9% (active)	-8.05% (active)	-35.2% (active)	-63% (active)	-81.4% (active)	1.95% (active)
CC(=O)N1CC(=O)NC1=S	106%	89.2%	101%	94.8%	97.9%	103%	96.1%	98.5%	108%	105%	100%	86.1%	102%	103%	93%		105%	104%		
O=[N+]([O-])c1ccc2c(c1)Cc1ccccc1-2		88.9%		90.9%	96.7%	97.7%	91.6%	100%	110%		101%	82.9%		94.2%	99%	82.4%	91.4%	86.2%	91%	61.1%
Nc1ccc(-c2ccc(N)c(S(=O)(=O)O)c2)cc1S(=O)(=O)O		83.1%	101%		101%	111%		94.4%	119%	127%	102%	94.5%	122%	105%	123%	141%	127%	131%	118%	119%
CCCOC(=O)c1nc(N(CC2CCCCC2)C(=O)NC)sc1/N=C/c1ccccc1			24.5%	5.96% (active)	25.3%	-11.9% (active)	4.74% (active)		35%	-0.0368% (active)	15%	23.9%	52.5%	17.4%	31.7%	63.5%	2.45% (active)	3.07% (active)	-70.3% (active)	9.94% (active)
